Screens as filed in PubChem.
This is a sample that favours compounds with a hit; in the whole collection about 2.8% have one here.
CBFb RUNX1 block = qHTS Assay for Compounds Blocking the Interaction Between CBF-beta and RUNX1 for the Treatment of Acute Myeloid Leukemia | AlphaScreen CBFb-His/RUNX1-biotin binding, biochemical | Potency, µM (highest dose often 59.8 µM), actives largely listed as inhibitors | Runt-related transcription factor 1 (Homo sapiens) + Core-binding factor subunit beta … | AID 1477, 2009 | 230,000 tested, under 10 active
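Proteins preincubated together for 20 min at RT before compound addition; 15 min later, nickel and streptavidin beads were added and left 90 min prior to AlphaScreen measurement.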
Integrin act MD = qHTS for Activators of Integrin-Mediated Alleviation for Muscular Dystrophy; 350,000 compounds, 0.064% hits; Potency, µM (series often up to 38.3 µM), actives largely listed as activators; AID 624291, 2012; alpha7betagal myoblasts, beta-gal FDG fluorescence, 48 h; further: nearly all actives have a fitted effect of over 60% in size
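Alpha7betagal+/- myoblasts (passage 13) were plated 16-24 hr, then exposed to compounds (1:260 dilution of DMSO stock) for 48 hours at 37C. After MPER lysis, β-galactosidase reporter activity was read as FDG fluorescence (ex 480/em 540) after 30 minutes.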
MBNL1-CUG inh = qHTS Assay for Inhibitors of MBNL1-poly(CUG) RNA binding | TR-FRET MBNL1-His/biotin-(CUG)12 binding, 665/545 ratio | Muscleblind-like protein 1 (Homo sapiens), Q9NR56 | Potency, µM (highest dose often 57.5 µM), usual class: inhibitors | 280,000 compounds, 0.036% hits; active means well fitted inhibition curve with a large enough effect in the signal ratio, with a control signal flat, not every such curve was filed as active; inconclusive means small, poorly fitted or top-dose-only effect, or effect the other way, or a change in a side signal; inactive means no such curve, though single readings can be large or run the other way; the % refers to the signal ratio
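Inhibition of protein-RNA binding appears as loss of TR-FRET between terbium anti-His antibody on MBNL1-His and streptavidin-XL665 on biotin-(CUG)12. Activity is normalized to buffer-only and uninhibited-complex controls.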
DRD3 antagonist = qHTS of D3 Dopamine Receptor Antagonist: qHTS; 360,000 compounds, 2.5% hits; max response, negative = inhibition, %; D3R cells, DiscoveRx beta-arrestin luminescence, antagonist mode; stronger effect = lower value; AID 652054, 2013; in the data active means max response below about -50%; inconclusive means no clear call, values can overlap the other calls
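Cells expressing the human receptor were seeded at 1500 cells/well, incubated overnight at 37 degrees C in 5% CO2, then exposed to library compounds with dopamine controls for 90 minutes at 37 degrees C before luminescent detection.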
DRD3 agonist = qHTS of D3 Dopamine Receptor Agonist: qHTS; max activation, %; 410,000 compounds, 0.58% hits; D3R DiscoveRx beta-arrestin cells, luminescence, 90 min; AID 652048, 2013; D(3) dopamine receptor (Homo sapiens), P35462; in the data active means max activation above about 30%
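Cells at 1500/well, incubated overnight, then treated with pinned compounds (dopamine as control) for 90 min at 37 degrees C. DiscoveRx reagent added for 30 - 60 minutes at room temperature; luminescence read.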
PTHR1 ag = qHTS for PTHR1 Agonists: Primary Screen. AID 743266, 2014. Parathyroid hormone/parathyroid hormone-related peptide receptor (Homo sapiens), Q03431. 410,000 compounds, 0.075% hits. HEK293 GP2 PTHR1 cells, GloSensor cAMP luminescence, 1 h. Potency, µM (top dose mostly 115 µM), hits mostly activators; further: nearly all actives have a fitted effect of over 55% in size
Target sequence (Q03431 whole entry, looked up): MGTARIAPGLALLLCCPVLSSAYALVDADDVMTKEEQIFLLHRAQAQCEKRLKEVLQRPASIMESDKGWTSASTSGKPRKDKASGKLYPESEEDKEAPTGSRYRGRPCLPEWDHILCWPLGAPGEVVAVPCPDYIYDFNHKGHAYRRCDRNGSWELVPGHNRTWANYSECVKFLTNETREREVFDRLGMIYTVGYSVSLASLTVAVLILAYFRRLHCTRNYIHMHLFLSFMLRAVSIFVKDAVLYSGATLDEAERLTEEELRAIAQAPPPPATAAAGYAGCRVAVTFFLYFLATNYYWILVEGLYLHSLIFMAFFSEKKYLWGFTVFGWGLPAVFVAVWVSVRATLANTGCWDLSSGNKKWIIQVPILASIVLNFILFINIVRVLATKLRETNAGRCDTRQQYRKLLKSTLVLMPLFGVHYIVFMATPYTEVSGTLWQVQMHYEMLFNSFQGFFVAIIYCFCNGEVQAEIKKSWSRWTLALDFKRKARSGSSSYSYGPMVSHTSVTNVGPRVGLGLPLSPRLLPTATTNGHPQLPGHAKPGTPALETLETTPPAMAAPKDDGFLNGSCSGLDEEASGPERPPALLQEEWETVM
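HEK-293-derived GP2 cells expressing PTHR1 and a GloSensor cAMP reporter, 3,000/well, plated overnight, given luciferin plus IBMX (each 0.5 mM as added) for 1 h at 37 °C, then compound for 1 h at 37 °C. Luminescence was read after 15 min at room temperature.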
A number is an active result; - = inactive; ? = inconclusive; . = no result shown. Unless noted, the call rests on the fitted dose curve; in most records, active means well fitted curve in the direction sought with a large enough effect; inconclusive means small, poorly fitted or top-dose-only effect, or another doubt; inactive means no such curve, though single readings can be large; an effect the other way counts as inactive or inconclusive.

SMILES | CBFb RUNX1 block | Integrin act MD | MBNL1-CUG inh | DRD3 antagonist | DRD3 agonist | PTHR1 ag
CN1CCN(/N=C/c2c(O)n(C)c(=O)n(C)c2=O)CC1 | - | - | - | - | - | -
CCc1ccc(CN2CCN(Cc3cc(Br)ccc3O)CC2)cc1 | - | - | - | -80 | - | -
COc1ccc(NS(=O)(=O)c2ccc3c(c2)CCCN3C(=O)C2CCC2)cc1OC | . | . | . | . | - | -
CC(=O)N1CCc2cc(S(=O)(=O)N3CCN(c4ccc(C)cc4)C(C)C3)ccc21 (stereo unspecified) | . | . | . | . | - | -
Cc1nc2ccccc2n1C1CCN(Cc2nnnn2CCc2ccccc2)CC1 | - | - | - | - | - | -
COc1ccc(OC)c([C@@H](O)[C@H](C)N)c1 | . | . | . | . | - | .
O=C(CN1CCN(c2ccccc2)CC1)Nc1cccc(C(F)(F)F)c1 | - | - | - | -50 | - | ?
COc1ccc(Br)cc1CN1CCN(CCO)CC1 | - | - | - | -87 | - | -
Cn1c(O)c(C=NCCCN2CCCC2=O)c(=O)n(C)c1=O | - | - | - | -65 | - | -
CCCCOC(=O)C1=C(N)OC2=C(C(=O)CCC2)[C@]12C(=O)N(C)c1ccccc12 | - | - | - | -54 | - | -
CCCCNC(=O)Oc1c(Br)cc2sc(=O)oc2c1Br | ? | . | - | . | . | .
O=C(O)c1ccc2[nH]cc(CCCCN3CC=C(c4ccccc4)CC3)c2c1 | - | . | . | . | 73 | .
CCOC(=O)c1cccc(NC(=O)NCc2ccc3c(c2)CCN3C(=O)c2ccccc2)c1 | . | . | . | . | - | -
Oc1ccc2[nH]cc(CCCCN3CC=C(c4ccccc4)CC3)c2c1 | - | . | . | . | 55 | .
CC[C@@]1(O)C(=O)OCc2c1cc1n(c2=O)Cc2cc3c(N)cccc3nc2-1 | - | - | ? | ? | - | 45µM
C=C1[C@@H](C)[C@H]2[C@H](Cc3ccccc3)NC(=O)[C@]23OC(=O)/C=C/[C@H](O)CCC[C@@H](C)C/C=C/[C@H]3[C@@H]1O | - | . | - | - | 78 | -
COc1ccccc1N1CCN(Cc2ccc3c(c2)OCO3)CC1 | . | - | . | -87 | - | -
CCN1CCN(Cc2cc(Br)ccc2O)CC1 | - | - | - | -73 | - | -
O=c1ccc(=O)[nH][nH]1 | - | . | . | . | . | .
O=Cc1ccc2c(c1)OCO2 | - | . | . | . | . | .
ClC(Cl)(Cl)C(Cl)(Cl)Cl | - | . | . | . | . | .
CCN1CCN(Cc2cc(Br)cc(Br)c2O)CC1 | ? | - | - | ? | - | -
CC1(C)CC/C(=C/c2ccc(Cl)cc2)C1(O)Cn1cncn1 (stereo unspecified) | . | . | . | . | - | .
COc1ccc(Cl)cc1C(=O)C1CCCN(Cc2cnc(C)s2)C1 (stereo unspecified) | - | - | - | -56 | - | -
Cc1ccccc1CN1CCN(c2ccc(Cl)cc2)CC1 | - | - | - | ? | - | -
SMILES | CBFb RUNX1 block | Integrin act MD | MBNL1-CUG inh | DRD3 antagonist | DRD3 agonist | PTHR1 ag
O=C(NC(O)C(Cl)(Cl)Cl)NC(O)C(Cl)(Cl)Cl (stereo unspecified) | . | . | . | . | 77 | .
CCC(=O)O[C@]1(c2ccccc2)CCN(C)C[C@H]1C | . | . | . | . | - | .
CCOC(=O)c1cc2ccccc2n1C1CCN(Cc2ccccc2)CC1 | . | . | . | -116 | - | -
OCCNc1c2c(nc3ccccc13)CCCC2 | - | - | - | - | - | -
Cc1ccc(C(C#N)=Cc2ccc3c(c2)OCO3)cc1 | . | - | . | - | - | -
Cc1ccc(CN2CCCN(Cc3ccc(Cl)cc3)S2(=O)=O)cc1 | . | - | - | - | 77 | -
Cc1ccc(CN2Cc3ccc(Br)cc3-n3nncc3C2)cc1 | . | . | . | -55 | - | -
